About 83,000 compounds went through this panel and 20% of them were active in at least one assay; those are over-represented in the sample as a whole.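 Compound tested at a single concentration for 48 hours in 96-well plates; a percent growth value below 10 was scored as active.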 Active and inactive are the calls of the source.

This test relates to HT29 colon. Kind of test: NCI-60 one-dose screen, 48 h (100 = growth as untreated, 0 = no growth, -100 = all killed). The settings on record: 10 µM unless noted.
Regarding `COc1ccc2c(c1)C(=Nc1cc(OC)c(OC)c(OC)c1)C(=O)N2`, the growth is 115% (inactive).
To `COc1cnc2c(c1)C(=O)c1c-2n(CCCn2ccnc2)c(=O)c2cc(F)ccc12` belongs -16.2% (active).
The figure for `C[C@]12CCC(=O)C=C1CCC1C2[C@@H](O)C[C@@]2(C)C1CC[C@]2(O)C(=O)COC(=O)CCC(=O)O` (some centres undefined) is 107% (inactive); for `C[C@@H]1[C@H]2[C@H](C=C3[C@@H]4CC[C@H]5Cc6nc7c(nc6C[C@]5(C)[C@H]4C[C@@H](O)[C@@]32C)C[C@@H]2CC[C@H]3C4=C[C@@H]5O[C@@]6(CC[C@](C)(CO)O6)[C@@H](C)[C@@]5(O)[C@@]4(C)[C@H](O)C[C@@H]3[C@@]2(C)C7)O[C@]12CCC(C)(C)O2` it is -14.6% (active); for `CCOC(=O)/C=C1/SC(=Nc2ccc(C#N)cc2)N(Cc2ccco2)C1=O` it is 35% (inactive).
The figure for `C[C@H](C(=O)N[C@@H](Cc1ccc(-c2ccccc2)cc1)C(=O)NC1CC(C)(C)NC(C)(C)C1)c1ccc(-c2ccccc2)c(F)c1` is -61.2% (active).
Consider `Nc1ccccc1C#Cc1ccccc1C#Cc1ccc(OCCCCCCOc2ccc(C#Cc3ccccc3C#Cc3ccccc3N)cc2)cc1`, for which the growth was 108% (inactive).
The figure for `CCSc1nc(-c2ccco2)n2nc(-c3ccco3)cc2n1` is 99.4% (inactive); for `CN(C)c1ccc(-c2nc3ncc(Br)cc3o2)cc1` it is 110% (inactive).
The figure for `CN1CCN(c2nc3scc(-c4ccccc4)c3c(=O)[nH]2)CC1` is 96.7% (inactive); for `CC(=O)OC1Oc2cc(C)c(C)cc2-c2oc(=O)c(-c3ccccc3)cc21` (centres undefined) it is -23.7% (active).
The figure for `N#CC(C#N)C(C#N)C#N` is 97% (inactive); for `CCOC(=O)c1sc(NC(=O)COc2cccc(/C=C3\CCc4cc(OC)ccc4C3=O)c2)nc1C` it is 39.6% (inactive); for `COc1cnc2c(c1)C(=O)c1c-2n(CCCN2CCOCC2)c(=O)c2cc(F)ccc12` it is -27.5% (active).
On to `CCN1CC2=C(Nc3nc(SC)[nH]c(=O)c3C2c2cc(OC)c(OC)c(OC)c2)/C(=C/c2cc(OC)c(OC)c(OC)c2)C1` (centres undefined), for which the growth is 99.1% (inactive).
The figure for `CCOC(=O)CCC(=O)O[C@H]1[C@H](O[C@@H]2[C@@H](C)[C@H](O[C@H]3C[C@@](C)(OC)[C@@H](O)[C@H](C)O3)[C@@H](C)C(=O)O[C@H](CC)[C@@](C)(O)[C@H](O)[C@@H](C)C(=O)[C@H](C)C[C@@]2(C)O)O[C@H](C)C[C@@H]1N(C)C` is 102% (inactive).
Take `CNCCCn1c2c(c3ccc(F)cc3c1=O)C(=O)c1cc(OC)cnc1-2`: the growth was -20.9% (active).
With `NC(=NCCCCCCN=C(N)/N=C(\N)Nc1ccc(Cl)cc1)/N=C(\N)Nc1ccc(Cl)cc1`, the growth is 7.91% (active).
To `O=C1CSC(c2ccccc2Cl)N1c1nnc(Cn2nnc3ccccc32)o1` (centres undefined) belongs 81.2% (inactive); to `O=C(O)CCC(=O)OC[C@@H](NC(=O)C(Cl)Cl)[C@H](O)c1ccc([N+](=O)[O-])cc1`, 95.8% (inactive).
`COc1ccc(-c2cc(-c3nnc(SCC(=O)Nc4ccc(C(C)=O)cc4)n3-c3ccccc3)c3ccccc3n2)cc1OC`: the growth was 94.7% (inactive).
The figure for `C[C@H](C(=O)N[C@@H](Cc1ccc(-c2ccccc2)cc1)C(=O)NC1CC(C)(C)N(C)C(C)(C)C1)c1ccc(-c2ccccc2)c(F)c1` is -76.2% (active).
To `O=C(O)C1C(c2ccccc2)c2ccccc2C(O)C1CO` (centres undefined) belongs 106% (inactive); to `CSc1nc(Nc2ccc(S(=O)(=O)Nc3ccon3)cc2)c(C#N)c(-c2ccc(Cl)cc2)n1`, 101% (inactive).
`Cc1cc(C)c(C(=O)c2cccs2)c(C)c1`: the growth was 98.4% (inactive).
The figure for `COC(=O)C1(NC(=O)CNC(=O)OCc2ccccc2)CCCC1` is 108% (inactive); for `Cc1cc(C)nc(NS(=O)(=O)c2ccc(Nc3nc4nc(SCc5ccccc5)nc(-c5ccc(O)cc5)c4c(=O)[nH]3)cc2)n1` it is 123% (inactive).
In the case of `Nc1ccc(N=Nc2ccccc2)cc1[N+](=O)[O-]`, the growth is 92% (inactive).
As for `NS(=O)(=O)c1cc2c(cc1Cl)NC=NS2(=O)=O`, the growth was 94.7% (inactive).
`CCOC(=O)C1=CCC(n2cc(C)c(=O)[nH]c2=O)O1` (centres undefined): the growth was 110% (inactive).
To `C[C@@H]1C[C@@H]([C@@H](CC2CC(=O)NC(=O)C2)OC(=O)CC(=O)c2ccccc2)C(=O)[C@@H](C)C1` belongs 10.4% (inactive).
The figure for `OCc1n(Cc2ccc3ccccc3c2)cc[n+]1Cc1ccc2ccccc2c1` is 36.6% (inactive); for `COc1cnc2c(c1)C(=O)c1c-2n(CCCNC2=NCCS2)c(=O)c2cc(F)ccc12` it is 22.2% (inactive).
To `Cc1onc(-c2ccccc2Cl)c1C(=O)N[C@@H]1C(=O)N2[C@@H]1SC(C)(C)[C@@H]2C(=O)O` belongs 105% (inactive).
As for `C[C@H]1O[C@@H](O[C@H]2[C@@H](O)C[C@H](O[C@H]3[C@@H](O)C[C@H](O[C@H]4CC[C@]5(C)C6C[C@@H](O)[C@]7(C)[C@@H](C8=CC(=O)OC8)CC[C@]7(O)C6CC[C@@H]5C4)O[C@@H]3C)O[C@@H]2C)C[C@H](O)[C@@H]1O` (some centres undefined), the growth is -84.5% (active).
The figure for `CC1CN(/N=C/c2ccc([N+](=O)[O-])o2)C(=N)O1` (centres undefined) is 108% (inactive); for `O=C1NCCc2c1noc2-c1ccccc1` it is 90.5% (inactive).
The figure for `CC(=O)c1ccccc1NC(=O)C(C)(c1ccccc1)c1ccccc1` is 91.1% (inactive); for `Cc1n(Cc2ccc3ccccc3c2)c2ccccc2[n+]1Cc1ccc2ccccc2c1` it is -53.3% (active).

The values above are taken from PubChem BioAssay (NCI).
